ATXN viability – Viability Counterscreen for Primary qHTS for Inhibitors of ATXN expression; AID 651635, 2014; S2 cells (HEK-293 line with an ATXN2-luciferase reporter) viability, CellTiter-Fluor protease fluorescence, 24 h; Potency, µM (doses to about 56.7 µM), actives largely listed as cytotoxic; actives 0.49% (n = 400,000); also: nearly all actives have a fitted effect of over 40% in size
TGFb SMAD3 inh – qHTS for Inhibitors of TGF-b; Potency, µM (titrated, usually from 46.1 µM), inactives show at the highest dose activity, negative = inhibition, most hits filed as inhibitors; actives 1.2% (n = 410,000); HepG2 CAGA-GFP TGF-b/SMAD3 reporter, GFP fluorescence, 18 h; TGF-beta stimulated, 500 pg/mL final; also: % is scaled to controls: 0 for no effect and ±100 for the full control effect; nearly all actives have a fitted effect of over 65% in size
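TGF-beta reporter screen: HEPG2 CAGA-GFP, 1% FBS, 500 pg/mL TGF-beta final, 18 h; per-cell GFP summed per well; curves fitted and categorized by class.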
HepG2 tox – qHTS for Inhibitors of TGF-b: Cytotox Counterscreen; Potency, µM (top dose mostly 46.1 µM), for inactives: at the highest dose activity change, negative = cytotoxicity, hits mostly cytotoxic; actives 0.76% (n = 410,000); AID 588856, 2011; HepG2 CAGA-GFP viability, ATP luminescence, 18 h
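HepG2 CAGA-GFP cells (1000/well, DMEM with 1% FBS) received compound, then TGF-beta at 500 pg/mL final, and were incubated 18 hours at 37 degrees C. Viability was read by CellTiter-Glo luminescence. Media-only wells were set as complete cell-killing and DMSO as no toxicity.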
ATXN2 expr inh – Primary qHTS for Inhibitors of ATXN expression | Potency, µM (titrated, usually from 57 µM), for inactives: at the top dose activity change, negative = inhibition, hits mostly inhibitors | HEK-293 ATXN2-luciferase reporter, luminescence, 24 h | actives 0.72% (n = 360,000); also: % is scaled to controls: 0 for no effect and ±100 for the full control effect; nearly all actives have a fitted effect of over 55% in size
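qHTS (up to 57 uM final) was run with 24 h compound exposure of reporter cells at 37 °C. Each well was multiplexed: SteadyGlo luminescence measured ATXN2-luciferase expression after a fluorogenic Gly-Phe-AFC viability readout (25 uM final).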
KB-V1 MDR tox – qHTS assay for MDR1-selective chemotherapeutics: Primary screen using the drug-selected MDR subline cells KB-V1; AID 1347076, 2019; actives 3.4% (n = 400,000); KB-V1 MDR cells viability, CellTiter-Glo, 72 h; Potency, µM (top dose mostly 46.1 µM), hits mostly cytotoxic; also: % is scaled to controls: 0 for no effect and ±100 for the full control effect; nearly all actives have a fitted effect of over 60% in size
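Cytotoxicity toward P-gp-expressing KB-V1 cells was determined as loss of CellTiter-Glo luminescence after 72 h at 37 degrees C. Compounds were tested in quantitative HTS format across a concentration range, with curves fitted to normalized data.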
KB-3-1 cytotox – qHTS assay for MDR1-selective chemotherapeutics: Primary screen using the parental adenocarcinoma cell KB-3-1 | AID 1347075, 2019 | actives 1.4% (n = 400,000) | Potency, µM (series often up to 46.1 µM), hits mostly cytotoxic | KB-3-1 viability, CellTiter-Glo ATP luminescence, 72 h; also: % is scaled to controls: 0 for no effect and ±100 for the full control effect; nearly all actives have a fitted effect of over 60% in size
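Screening of KB-3-1 cells (DMEM, 10% FBS, phenol-red free) ran from lowest to highest compound concentration; after 72 h at 37 °C viability was read luminescently and curves fitted.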
Numbers without * were called inactive; i = inactive; ? = inconclusive; / = not tested or not shown; [ ] = remark or other dose. This is a sample that favours compounds with a hit; in the whole collection about 5.9% have one here. Calls follow the shape of the dose curve; as a rule, active = well fitted curve in the direction sought with a large enough effect; inconclusive = small, poorly fitted or top-dose-only effect, or another doubt; inactive = no such curve, though single readings can be large; an effect the other way counts as inactive or inconclusive. Potency is read from the fitted curve at half-maximal effect.

SMILES	ATXN viability	TGFb SMAD3 inh	HepG2 tox	ATXN2 expr inh	KB-V1 MDR tox	KB-3-1 cytotox
CCn1c(COc2cccc(OC)c2)nnc1SCC(=O)Nc1cc(OC)ccc1OC	i	-6%	0%	1%	?	i
O=C(Nc1nc(NC(=O)c2ccco2)n(-c2ccccc2)n1)c1ccccc1	i	?	-41%	?	4.1µM*	16µM*
COCCN(C(=O)CCC(=O)Nc1cc(C)on1)C(C(=O)NC1CCCC1)c1ccccc1C (stereo not given)	i	1%	6%	22%[11.3 µM]	i	i
CCCn1c(=O)c2sccc2n2c(CCCC(=O)Nc3ccc(C)c(F)c3)nnc12	/	-17%	-10%	/	/	/
CC(C)(C)C1CCc2oc3ccc(NS(=O)(=O)c4cc(Cl)ccc4Cl)cc3c2C1 (stereo not given)	/	?	-68%	/	/	/
Cc1ccc(Cn2c(CN3CCC(C(=O)NCc4cccnc4)CC3)cc3ccccc32)cc1	/	?	11µM*	?	i	i
Cc1ccc(S(=O)(=O)Nc2cccc3ncccc23)cc1	i	2%	-3%	-17%	?	i
CCOc1ccc(N(CCC#N)S(=O)(=O)c2ccc(OC)cc2)cc1	i	-16%	-11%	-22%	21µM*	?
COc1ccc(S(=O)(=O)N(C)C)cc1NCC(=O)Nc1ccc(Br)c(C)c1	i	-3%	2%	-12%	7.3µM*	i
O=C(Nc1cc(S(=O)(=O)N2CCOCC2)ccc1N1CCOCC1)c1cnccn1	i	-3%	-3%	-7%	10µM*	i
COC(=O)c1sccc1S(=O)(=O)N1CCC(n2c(CC3CCCC3)nc3cccnc32)CC1	i	/	/	/	/	/
Cc1onc(-c2ccccc2Cl)c1-c1nc(-c2ccccn2)no1	i	5%	-27%	5%	i	i
COCCNC(=O)c1sc2nc(-c3ccccc3)cn2c1C	i	6%	3%	30%	13µM*	i
CCOc1ccc(NC(=O)Nc2cc(OCC(F)(F)F)cc(OCC(F)(F)F)c2)cc1	i	-16%	-16%	-16%	i	?
Cc1c(C)c2c(c(C)c1OC(=O)CCC(=O)OCCO)CC[C@@](C)(CCC[C@H](C)CCC[C@H](C)CCCC(C)C)O2	?	/	/	-12%	/	/
CS(=O)(=O)c1ccc(C(=O)OCC(=O)NCc2cccs2)cc1[N+](=O)[O-]	?	11µM*	-106%	?	?	?
Nc1ccccc1C#CC(=O)c1ccccc1	?	3.5µM*	-84%	/	i	?
CCn1ccc2cc(S(=O)(=O)N3CCC(C(=O)NCc4cccc(Cl)c4)CC3)ccc21	i	?	-10%	-1%	i	i
N#Cc1ccc(C(=O)Nc2nnc(-c3cccs3)o2)cc1	i	-9%	-20%	?	i	?
Cc1ccc(C)c(C(=O)N(Cc2nc(-c3ccc(Cl)cc3)no2)C(C)C)c1	i	10µM*	-17%	?	i	i
Cc1c(C(=O)NCC(C)(C)N2CCOCC2)cnn1-c1nccc(-c2cccs2)n1	i	/	/	/	/	/
COc1cc2nc(N(CCCN(C)C)C(=O)c3ccc(C(=O)c4ccccc4)cc3)sc2cc1OC	/	?	16µM*	?	i	i
O=C(Nc1cccnc1)c1cc(-c2cccnc2)nc2ccc(Br)cc12	i	5%	4%	-7%	i	i
Cc1nc(-c2cccc(NC(=O)Nc3ccc([N+](=O)[O-])cc3)c2)no1	i	?	-56%	13µM*	i	?
CCCCNc1ncnc2c1cnn2-c1ccccc1	?	-33%	-2%	42%	?	6.5µM*
SMILES	ATXN viability	TGFb SMAD3 inh	HepG2 tox	ATXN2 expr inh	KB-V1 MDR tox	KB-3-1 cytotox
O=C(O)CSc1nnc(COc2ccccc2)n1-c1ccccc1	?	-1%	7%	/	i	i
COc1cc2c(cc1OC)C(C)N(C(=O)c1ccc(C)o1)CC2 (stereo not given)	i	0%	2%	-6%	16µM*	?
COc1ccc(NS(=O)(=O)c2ccc(OC)c(NC(=O)CCC3CCCCC3)c2)cc1	i	12%	1%	1%	12µM*	i
Cc1cc(-c2ccccc2)n(-c2cc(N/N=C/c3ccccc3O)ncn2)n1	?	?	-11%	?	0.82µM*	?
CN(Cc1cnc2ccccn12)C(=O)c1cc(NC(=O)c2ccccc2)cc2ncn(C3CCCC3)c12	i	/	/	/	/	/
O=C(NCCc1ccccc1)[C@@H]1CC=C[C@@H]2CCN(C3CC3)C(=O)[C@@H]21	/	-1%	13%	/	i	i
CCCn1c(SCC(=O)c2cc(C)n(C3CC3)c2C)n[nH]c1=O	i	-8%	12%	19%	/	/
CCOc1ccc(S(=O)(=O)N2CCN(C(=S)NCc3ccccc3)CC2)cc1	i	?	-2%	/	18µM*	i
Cc1cc(=O)oc2cc(OCC3CC(c4ccccc4)=NO3)ccc12 (stereo not given)	i	7%	-15%	18%	8.2µM*	7.3µM*
CCCN1CCC(N(CCc2ccccc2)Cc2ccccc2)CC1	i	-9%	-19%	/	i	i
CC1CCc2cc(F)ccc2N1C(=O)CSc1nnc(-c2cccs2)n1C (stereo not given)	i	11%	-5%	4%	7.3µM*	i
Cc1ccc(/C=C/C(=O)N2CCN(c3cccc(C(F)(F)F)c3)CC2)cc1	i	-18%	-24%	-16%	?	i
COC(=O)Nc1sc2c(c1C(N)=O)CCCCCC2	i	-1%	-3%	-12%	i	i
Cc1noc(C)c1COc1ccccc1C(=O)Nc1cccc(S(=O)(=O)N(C)C)c1	i	0%	3%	5%	15µM*	i
c1ccc(CCNc2nc(-c3ccncc3)nc3ccccc23)cc1	i	0%	-60%	?	15µM*	?

Source: PubChem
